High-throughput results as filed in PubChem BioAssay.
JMJD2A Tudor: qHTS Assay for Inhibitors of JMJD2A-Tudor Domain. 4.4% of 390,000 active. Lysine-specific demethylase 4A (Homo sapiens), O75164. Potency, µM (series often up to 114 µM), without a hit: top-dose activity change, negative = inhibition, usual class: inhibitors. AlphaScreen JMJD2A-Tudor / H3K4me3 peptide binding; note: % is set by controls: 0 for no effect and ±100 for the full control effect; nearly all actives have a fitted effect of over 50% in size
Target sequence (O75164 whole entry, looked up, the tested form may be a part): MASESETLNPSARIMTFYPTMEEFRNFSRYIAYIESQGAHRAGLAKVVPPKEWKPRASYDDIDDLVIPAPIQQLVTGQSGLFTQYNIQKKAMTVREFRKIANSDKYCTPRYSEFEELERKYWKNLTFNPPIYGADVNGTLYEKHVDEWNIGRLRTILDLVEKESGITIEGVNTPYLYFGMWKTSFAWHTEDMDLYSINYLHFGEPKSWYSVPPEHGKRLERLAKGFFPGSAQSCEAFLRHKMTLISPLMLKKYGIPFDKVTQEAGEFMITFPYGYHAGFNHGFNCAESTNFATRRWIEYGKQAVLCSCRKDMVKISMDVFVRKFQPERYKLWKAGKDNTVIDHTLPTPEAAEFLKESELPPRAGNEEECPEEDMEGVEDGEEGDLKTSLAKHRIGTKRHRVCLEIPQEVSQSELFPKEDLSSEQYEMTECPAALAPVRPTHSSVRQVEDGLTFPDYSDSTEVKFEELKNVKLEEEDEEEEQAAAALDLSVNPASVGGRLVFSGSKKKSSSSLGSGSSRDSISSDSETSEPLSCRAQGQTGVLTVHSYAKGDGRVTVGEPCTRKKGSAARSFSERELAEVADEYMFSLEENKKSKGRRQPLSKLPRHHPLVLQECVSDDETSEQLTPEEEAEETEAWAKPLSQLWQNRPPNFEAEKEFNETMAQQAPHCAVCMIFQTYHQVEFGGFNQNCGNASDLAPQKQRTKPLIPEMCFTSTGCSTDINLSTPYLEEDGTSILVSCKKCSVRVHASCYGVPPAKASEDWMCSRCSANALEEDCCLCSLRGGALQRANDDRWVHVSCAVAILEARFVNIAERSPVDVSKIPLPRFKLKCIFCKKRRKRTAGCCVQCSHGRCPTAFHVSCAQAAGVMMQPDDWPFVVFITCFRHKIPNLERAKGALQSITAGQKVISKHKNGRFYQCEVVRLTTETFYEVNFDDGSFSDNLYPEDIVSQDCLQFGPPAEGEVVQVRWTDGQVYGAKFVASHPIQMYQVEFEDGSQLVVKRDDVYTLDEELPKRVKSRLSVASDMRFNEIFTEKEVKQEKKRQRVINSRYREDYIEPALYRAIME
HP1b chromo inh: HTS for Inhibitors of HP1-beta Chromodomain Interactions with Methylated Histone Tails. AlphaScreen HP1-beta / biotin-H3K9me3 peptide binding. Potency, µM (series often up to 114 µM), for the others: at the top dose activity change, negative = inhibition, most hits filed as inhibitors. 0.56% of 390,000 active. AID 540317, 2011; note: nearly all actives have a fitted effect of over 70% in size
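Compound inhibition of the preformed complex between 50 nM HP1-beta and 50 nM biotinylated H3K9me3 peptide was read by AlphaScreen. Buffer was PBS pH 7.4 with 0.01% Tween-20. Incubations ran 30 min at room temperature, with 10 ug/mL donor/acceptor beads.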
L3MBTL1 inh: qHTS Assay for the Inhibitors of L3MBTL1 | Potency, µM (highest dose often 57.1 µM), inactives show at the highest dose activity, negative = inhibition, most hits filed as inhibitors | AlphaScreen L3MBTL1–H3K9me1 peptide binding | 0.66% of 230,000 active | Lethal(3)malignant brain tumor-like protein 1 (Homo sapiens), Q9Y468; note: % is set by controls: 0 for no effect and ±100 for the full control effect; nearly all actives have a fitted effect of over 60% in size
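Read-out is AlphaScreen signal from streptavidin donor and nickel chelate acceptor beads (10 ug/mL final each) bridging L3MBTL1 (50 nM) and biotinylated K9-monomethylated H3(1-15) peptide (75 nM), after 30 min compound exposure at room temperature.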
G9a inh: qHTS Assay for Inhibitors of Histone Lysine Methyltransferase G9a; Histone-lysine N-methyltransferase EHMT2 (Homo sapiens), Q96KQ7; Potency, µM (top dose mostly 102 µM), without a hit: top-dose activity, negative = inhibition, actives largely listed as inhibitors; G9a H3K9 monomethylation, AlphaScreen, 2 h; 8.8% of 350,000 active; note: % is set by controls: 0 for no effect and ±100 for the full control effect; nearly all actives have a fitted effect of over 75% in size
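G9a (20 nM) preincubated 15 min RT with compounds, then 500 nM biotinylated H3K9 peptide and 20 uM SAM added; 2 h RT reaction. Monomethyl-H3K9 product detected by AlphaScreen with anti-H3K9me1 antibody, streptavidin donor and anti-rabbit IgG acceptor beads.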
BAZ2B inh: qHTS Assay for Inhibitors of BAZ2B; Bromodomain adjacent to zinc finger domain protein 2B (Homo sapiens), Q9UIF8; AlphaScreen BAZ2B-H3K14Ac peptide displacement; Potency, µM (top dose mostly 114 µM), without a hit: at the highest dose activity change, negative = inhibition, most hits filed as inhibitors; 4.4% of 360,000 active; note: % is set by controls: 0 for no effect and ±100 for the full control effect; nearly all actives have a fitted effect of over 60% in size
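AlphaScreen displacement of biotin-H3(5-23)K14Ac peptide (50 nM final) from BAZ2B (50 nM final) in PBS pH 7.4, 0.01% Tween-20; complex preformed 30 min RT, then compounds (top 110 uM) 30 min RT, beads 20 min dark.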
* hit, by the source's call; ? = inconclusive; . = not tested or not shown; ! = a repeat was not active; [ ] = dose if it differs, or a comment. Hits are enriched below; roughly 11% of the tested compounds scored in any of these assays. Calls come from the whole dose curve; as a rule, active = well fitted inhibition curve with a large enough effect; inconclusive = small, poorly fitted or top-dose-only effect; inactive = no such curve, though single readings can be large or run the other way. Potency is the fitted concentration of half-maximal effect.

SMILES	JMJD2A Tudor	HP1b chromo inh	L3MBTL1 inh	G9a inh	BAZ2B inh
Cc1cc(OCCN2CC(C)OC(C)C2)ccc1[N+](=O)[O-] (stereo unspecified)	2.82µM*	?	3.2%	12.6µM*	?
CC(=O)c1ccc(NC(=S)NC(=O)/C=C/c2ccccc2)cc1	-19.9%	13.6%	49.8%	.	-5.6%
CCn1c(CNC(C)=O)nnc1SCC(=O)c1ccc(Br)cc1	56.2µM*	-19.5%	-14.9%[11.4 µM]	11.2µM*	-3.5%
CC(C)OC(=O)Nc1ccc2nc(-c3cscn3)[nH]c2c1	.	.	.	-50.3%[12.7 µM]	.
CCN(CC)C(=O)c1csc(Nc2ccc(C)cc2)n1	-33.1%	-2.2%	-4.5%	12.6µM*	?
O=C(NC(=S)NCCc1ccccn1)c1ccco1	-2.1%	17.4%	5.5%	1.3%	-2.8%
Cc1ccc(CN2CCSc3ccc(C(=O)N4CCN(c5ccc(Cl)cc5)CC4)cc32)cc1	?	6.1%	.	3.16µM*	-37.4%
O=[S+]([O-])(c1c(F)cccc1F)N1CCN([S+](=O)([O-])c2c(F)c(F)c(F)c(F)c2F)CC1	-7.5%	.	.	.	.
COc1ccc2[nH]c(C)c(CCN3C(=O)C4CC=CCC4C3=O)c2c1 (stereo unspecified)	25.1µM*	-14.2%	-6.6%	?	?
CCOc1ccc(C(=O)c2oc3ccccc3c2NC(=O)Cc2coc3ccc(CC)cc23)cc1	39.6%	79.7%	.	15.4%[59 µM]	4.8%
COC(=O)c1ccc(S(=O)(=O)N2CCc3ccccc32)cc1	4.8%	69.8%	12.2%	46.6%	?
COc1ccc(Nc2ncc3c(n2)CCN(Cc2cc(Br)cs2)C3)c(OC)c1	?	-4.8%	.	-36.5%[12.7 µM]	?
O=C(Nc1cccc(-c2nc3ccccc3[nH]2)c1)c1c(F)cccc1F	-25.8%	31.9%	.	1.3%[59 µM]	-7.0%
Oc1ccc(Nc2nc(NCC3CCCO3)c3ccccc3n2)cc1 (stereo unspecified)	?	-21.2%	-10.7%	50.1µM*	?
COc1ccccc1C(=O)N1CCC(c2noc(-c3ccc(S(=O)(=O)N4CCCC4)cc3)n2)CC1	-23.0%	21.4%	.	0.4%[59 µM]	-10.0%
CC(C)C(=O)NC(c1cccs1)c1cc([N+](=O)[O-])c2cccnc2c1O (stereo unspecified)	15.8µM*	-0.1%	10µM*	14.1µM*	5.01µM*
CC(=O)Nc1ccc(S(=O)(=O)NNC(=O)c2ccc3c(c2)OCO3)cc1	11.2µM*	23.9%	.	75.9%[12.7 µM]	15.6%
O=c1c2c3c(sc2n(CCN2CCCC2)c(=O)n1Cc1ccco1)CCCCC3	79.4µM*	?	-5.4%	3.3%	-34.8%
O=C(O)Cc1csc(NC(=O)CSc2cccc(C(=O)O)n2)n1	89.1µM*	-18.1%	.	.	-38.9%
O=C(C[n+]1ccc(C(=O)N/N=C/c2ccc(OCc3ccccc3)cc2)cc1)c1ccccc1	-34.5%	5.1%	.	?	5.0%
CN1CCN(/N=C/c2ccc(-c3ccc([N+](=O)[O-])cc3Cl)o2)CC1	56.2µM*	?	?	25.1µM*	28.2µM*
Cc1[nH]c2ccccc2c1/C=N/Nc1ccccc1[N+](=O)[O-]	22.4µM*	39.8µM*	17.8µM*	7.94µM*	5.62µM*
Cc1ccc(CN2CCN(CC(=O)NCCCN3CCN(c4ccc(F)cc4)CC3)C2=O)cc1	-31.3%	6.3%	-1.5%	-8.4%	-36.1%
Cc1ccc(C(=O)Nc2c(C)n(C)n(-c3ccccc3)c2=O)cc1	9.1%	38.6%	3.5%	.	-7.5%
Cc1ccc(C)c(S(=O)(=O)N2CCN(C(=O)c3ccc(OCc4c(C)noc4C)cc3)CC2)c1	-23.3%	23.9%	-18.7%	-25.3%	-4.2%
SMILES	JMJD2A Tudor	HP1b chromo inh	L3MBTL1 inh	G9a inh	BAZ2B inh
COc1ccc(NC2=C(C)C(=O)CC2)cc1	2.6%	40.9%	.	1.6%[2.33 µM]	56.2µM*
CC1CCN(C(=O)/C(=C\c2ccco2)NC(=O)c2ccccc2)CC1	-4.2%	15.0%	.	50.1µM*	-1.7%
Cc1cc(/C=C2\SC(=O)N(CC(=O)Nc3ccccc3F)C2=O)c(C)n1C	-3.6%	26.5%	.	-6.4%[59 µM]	?
S=c1[nH]cnc2scc(-c3ccc(Cl)cc3)c12	-28.8%	?	-1.2%	44.7µM*	-1.4%
O=c1nc(Nc2ccccc2)oc2ccccc12	-8.6%	33.2%	.	-0.2%	-10.6%
O=C(CCC(=O)Nc1ccccc1)N/N=C/c1ccncc1	-16.9%[11.4 µM]	6.8%	23.5%	20.2%[59 µM]	0.7%
NC(=O)c1cc(N2C(=O)C=CC2=O)ccc1Cl	25.1µM*	?	4.1%	1.26µM*	?
Cc1nc(-c2cccc(S(=O)(=O)N3CCOCC3)c2)cs1	-26.7%	-16.3%	-4.9%	?	-1.3%
CCc1ccc(NC(=O)COc2coc(CN3CCc4ccccc4C3)cc2=O)cc1	-6.1%	18.5%	-2.4%	56.2µM*	4.6%
Cc1ccn2c(-c3csc(NCc4ccccc4)n3)c(C)nc2c1	56.2µM*	?	-3.1%	5.01µM*	31.6µM*
CC(=O)C1=C(O)C(=O)N(c2ccc(Br)cc2)C1c1cccc(F)c1 (stereo unspecified)	-23.3%	11.1%	2.9%	44.7µM*	-34.2%
CC(NC(=O)c1ccc(Cn2c(=O)c3cccn3c3cccnc32)cc1)c1ccccc1 (stereo unspecified)	-13.6%	55.1%	.	-4.3%[59 µM]	2.2%
CCn1c(-c2sc(-c3ccccc3)nc2C)n[nH]c1=S	17.8µM*	-6.1%	9.7%	-127.9%[59 µM]	-7.8%
CCOC(=O)c1c(C)c(C(=O)NCc2ccco2)c(C)n1CC	-11.8%	14.6%	.	?	-13.5%
COc1cc(CC(=O)NCc2ccccn2)cc(OC)c1OC	-8.7%	31.6%	.	92.5%[59 µM]	3.0%
Cc1ccc(C2=NN(CC(=O)O)C(=O)CC2)cc1	-17.5%	2.4%	.	44.7µM*	-2.6%
Cc1ccc(C)c(N2CCN(C3(c4ccccc4)C(=O)c4ccccc4C3=O)CC2)c1	?	-23.7%	.	7.08µM*	6.31µM*
O=C(NC1CC(=O)N(c2ccc(F)cc2)C1)c1ccco1 (stereo unspecified)	-2.3%	40.0%	.	2.3%[59 µM]	-0.9%
O=c1c(-c2cccs2)nc2cncnc2n1Cc1ccccc1	.	.	.	3.9%[0.501 µM]	.
Cc1ccc(-n2cnc3cc(C(=O)NC4CCCCCC4)ccc32)c(C)c1	?	19.5%	.	-34.6%[59 µM]	-16.8%
N#Cc1c(NC(=S)NC(=O)c2ccccc2)sc2c1CCN(CCc1ccccc1)C2	.	.	-5.4%	39.8µM*	-11.6%
CC(C)Oc1ccc(CNC(=O)c2ccc3nc(C(C)C)oc3c2)cc1	-9.3%	49.1%[57 µM]	.	9.1%[59 µM]	16.0%
Cc1cc(OC(=O)c2ccc(F)cc2)c([N+](=O)[O-])c(=O)[nH]1	3.6%	16.4%[57 µM]	.	?	-27.4%
NC(CC(=O)NC(c1ccccc1)(c1ccccc1)c1ccccc1)C(=O)O (stereo unspecified)	0.4%	11.6%	.	-3.3%	-11.2%
